Data taken from PubChem BioAssay.
Inconclusive results are not listed. Calls of active or inactive are those of the source. Unless noted, the limit is not given here; nearly all actives have AC50 up to about 26 µM.

Key:
[1] = viability loss in pontine glioma line – cell-based, SU-DIPG-XVII, MIPE5.0, CellTiter-Glo, qHTS, dose response (AID 1347060); conditions: CellTiter-Glo ATP luminescence;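 as to AC50: cells exposed to compound for 48 hours before viability readout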
[2] = viability loss in pontine glioma line – cell-based, SU-DIPG-XIII, MIPE4.0, CellTiter-Glo, qHTS, dose response (AID 1347061; cut-off not given, nearly all actives have AC50 up to about 37 µM;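 also: cells exposed to compound for 48 hours before readout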); conditions: CellTiter-Glo ATP luminescence
[3] = viability loss in pontine glioma line – cell-based, JHH-DIPG-1, MIPE4.0, CellTiter-Glo, qHTS, dose response (AID 1347062; cut-off not given, nearly all actives have AC50 up to about 27 µM;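 as to AC50: cells exposed to compound for two days before readout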); conditions: JHH-DIPG-1 viability, CellTiter-Glo ATP luminescence
[4] = viability loss in pontine glioma line – cell-based, SU-DIPG-IV, MIPE4.0, CellTiter-Glo, qHTS, dose response (AID 1347063; cut-off not given, nearly all actives have AC50 up to about 30 µM;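 also: compound exposure lasted 48 hours before the viability readout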); conditions: CellTiter-Glo ATP luminescence
[5] = viability loss in pontine glioma line – cell-based, SU-DIPG-XXV, MIPE5.0, CellTiter-Glo, qHTS, dose response (AID 1347065); conditions: CellTiter-Glo ATP luminescence;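 also: cells exposed to compound for 48 hours before ATP readout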
[6] = growth inhibition of DIPG cells – cell-based, MIPE4.0 library, CellTiter-Glo luminescence, qHTS (AID 1347066; cut-off not given, nearly all actives have AC50 up to about 30 µM;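 also: cells exposed to compound for 48 hours before readout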); conditions: SU-DIPG-VI viability, CellTiter-Glo ATP luminescence
[7] = JHH-DIPG-1 glioma cell viability, MIPE5.0 library, CellTiter-Glo luminescence, qHTS (AID 1347067); conditions: JHH-DIPG-1 glioma viability, CellTiter-Glo ATP luminescence;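 also: cells exposed to compound for 48 hours before readout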
[8] = growth inhibition of DIPG cells – cell-based, MIPE5.0 library, qHTS (AID 1347068; cut-off not given, nearly all actives have IC50 up to about 30 µM); conditions: SU-DIPG-XXV viability
[9] = viability loss with induced miR-34 in A549 – imaging, A549 dox-inducible miR-34, nuclei and caspase counts, primary screen (AID 1347080;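 active = compounds whose cell count with miR-34 switched on is under 0.7 times the count with it off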); conditions: A549 miR-34 inducible, Hoechst nuclei count, 48 h
[10] = MELAS cybrid and Rieske KO viability enhancers – cell-based, MELAS cybrids, Rieske KO mouse fibroblasts, CellTiter-Glo, primary screen (AID 1508586;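 active = mean z-score across replicates of 1.96 or higher in either the MELAS or the Rieske mutant cell line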;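 also: z relative to plate mean and SD of compound and empty wells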); conditions: low glucose
[11] = compounds altering HSF1 focus formation in cells – imaging, Selleck Cancer Library (AID 1347162; in the data active = plate-normalised HSF1 focus index below about 0.46); conditions: human cells, HSF1 nuclear foci imaging, at 10 µM; SSMD: measured here: HSF1 foci SSMD mean; cell count: measured here: cell number; plate-normalised HSF1 focus index: stronger effect = lower value

NC[C@H]1O[C@H](O[C@@H]2[C@H](O)[C@@H](O[C@H]3O[C@H](CO)[C@@H](O)[C@H](N)[C@H]3O)[C@H](N)C[C@@H]2N)[C@H](O)[C@@H](O)[C@@H]1O
inactive: outcome [1] | outcome [2] | outcome [3] | outcome [4] | outcome [5] | outcome [6] | outcome [7] | outcome [8]

Cc1cc(Nc2ncnc3ccc(-c4ccc(CNCCS(C)(=O)=O)o4)cc23)ccc1Oc1ccn2ncnc2c1
7890: cell count ([9]; measured here: total cells with miR-34 induction, stronger effect = lower value)
inactive: outcome [8] | fold change ([9]; stronger effect = lower value, cell number ratio, induced over uninduced) 0.962 | z-score ([10]; MELAS cybrid survival, CellTiter-Glo 48 h, stronger effect = higher value) 1.86
-0.462: z-score ([10]; Rieske KO mouse fibroblast survival, CellTiter-Glo 72 h)
active: AC50 [1] 23.5 µM | AC50 [2] 23.5 µM | AC50 [3] 18.7 µM | AC50 [4] 14.8 µM | AC50 [5] 16.6 µM | AC50 [6] 16.6 µM | AC50 [7] 20.9 µM
8200: cell count ([9]; measured here: total cells without miR-34 induction)
1.06: fold change ([9]; measured here: relative caspase fold change +Dox/-Dox)

COc1nc(-c2ccc3c(c2)OCO3)n(-c2ccc(NC(=O)CSc3ccccc3)cc2)n1
0.993: SSMD [11]
inactive: outcome [1] | outcome [2] | outcome [3] | outcome [4] | outcome [5] | outcome [6] | outcome [8] | plate-normalised HSF1 focus index [11] 1.06
6960: cell count [11]

CCN1CCN(CC(=O)Nc2ccc(-c3cccc4c(=O)cc(N5CCOCC5)oc34)c3sc4ccccc4c23)CC1
active: AC50 [1] 9.1 µM | AC50 [2] 18.7 µM | AC50 [3] 16.6 µM | AC50 [4] 11.8 µM | AC50 [5] 6.45 µM | AC50 [6] 5.9 µM | AC50 [7] 12.9 µM

COC1CCC(N(C(=O)C2CCC(C)CC2)c2cc(C3=CCCCC3)sc2C(=O)O)CC1 (centres undefined)
inactive: outcome [1] | outcome [2] | outcome [3] | outcome [4] | outcome [5] | outcome [7] | outcome [8]

C[C@@H]1CC[C@@]2(OC1)OC1CC3C4CC=C5CC(O)CCC5(C)C4CCC3(C)C1[C@@H]2C (some centres undefined)
inactive: outcome [1] | outcome [2] | outcome [3] | outcome [4] | outcome [5] | outcome [6] | outcome [7] | outcome [8]
